# Experimental data from PubChem BioAssay (NCATS).
# Records with an inconclusive call do not appear. The source made the active and inactive calls. Calls come from the whole dose curve; as a rule, active = well fitted inhibition curve with a large enough effect; inconclusive = small, poorly fitted or top-dose-only effect; inactive = flat fitted curve, though single readings scatter. Where a SMILES comes first, the peptide text is derived from it. [ ]: non-standard residue; d: D form. pGlu = O=C1CC[C@@H](C(=O)O)N1; Thz = O=C(O)[C@@H]1CSCN1
# Tested on: NIH3T3
# Experiment: Cytotoxic Profiling of Annotated Libraries Using Quantitative High-Throughput Screening (AID 1296008); note: potency is the fitted concentration of half-maximal effect; for max response: % is set by controls: 0 for no effect and ±100 for the full control effect
# Conditions: Five cell lines viability, CellTiter-Glo ATP luminescence, 48-72 h; max response: hits give low values
# Summary of the method: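 Compounds were pin-transferred onto cells and incubated 48 or 72 hr at 37 degree Celsius, 95% humidity. CellTiter-Glo was added, plates sat 10 min at room temperature, then ATP-coupled luminescence was imaged as the viability read-out.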
# Note: nearly all actives have a fitted effect of over 60% in size.
SMILES,max response,outcome,Potency
CN1[C@@H]2CC[C@H]1CC(OC(=O)C(CO)c1ccccc1)C2 (stereo not given in full),3.27% (inactive),–,–
O=C(O)CC1CC(c2ccccc2)=NO1 (stereo not given),-6.76% (inactive),–,–
CN(CCCOc1ccc(Cc2ccccc2)cc1)CCC(=O)O,–,inactive,–
COC(=O)C1=C(C)NC(C)=C(C(=O)OCC(C)C)C1c1ccccc1[N+](=O)[O-] (stereo not given),-5.79% (inactive),–,–
O=C(O)[C@H](CC(=O)N1C[C@H]2CCCC[C@H]2C1)Cc1ccccc1,3.24% (inactive),–,–
C#C[C@]1(O)CC[C@H]2[C@@H]3CCc4cc(O)ccc4[C@H]3CC[C@@]21C,-26.3% (inactive),–,–
CCN(CC)CCCCNc1ncc2cc(-c3c(Cl)cccc3Cl)c(NC(=O)NC(C)(C)C)nc2n1,–,–,1.16 µM (active)
O=c1[nH]c2ccccc2n1CCCN1CCN(C(c2ccccc2)c2ccccc2)CC1,-21.6% (inactive),–,–
CC(=O)O[C@H]1C[C@@]2(C)[C@@H](C[C@@H](O)[C@H]3[C@@]4(C)CC[C@@H](O)[C@@H](C)[C@@H]4CC[C@@]32C)/C1=C(\CCC=C(C)C)C(=O)O,–,inactive,–
COc1cc(CNC(=O)CCCC/C=C/C(C)C)ccc1O,-2.4% (inactive),–,–
Fc1ccc2[nH]c(CN3CCN(c4ccccn4)CC3)cc2c1,-28.5% (inactive),–,–
O=C(Nc1ccc2[nH]ncc2c1)C1CCC1,4.63% (inactive),–,–
O=[N+]([O-])c1ccc(CNc2nc(NCc3cccc(C(F)(F)F)c3)nc3nc[nH]c23)cc1,–,inactive,–
CCCCN(CC)c1nc(C)nc2c1c(C)cn2-c1c(C)cc(C)cc1C,-2.65% (inactive),–,–
O=C1CN(/N=C/c2ccc([N+](=O)[O-])o2)C(=O)N1,–,inactive,–
CCCSc1ccc2nc(NC(=O)OC)[nH]c2c1,–,–,1.88 µM (active)
COc1ccc(/C=C/C(=O)Nc2ccccc2C(=O)O)cc1OC,-8.92% (inactive),–,–
O=C1CC[C@@H](C(=O)N2CSC[C@H]2C(=O)O)N1 ([pGlu]-[Thz]-OH),–,inactive,–

# Tested on: HACAT
# Experiment: qHTS assay to identify novel small-molecules to repurpose for Merkel cell carcinoma treatment (AID 1296009)
# Conditions: MCC and control cell lines, CellTiter-Glo viability, 72 h; at 44.8 µM (top of the series) unless noted
# Summary of the method: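 Cells exposed to NPC (8-point) and MIPE (11-point) compound dilutions for 72 hr at 37 degree celsius; viability read by CellTiter-Glo luminescence, normalized to no-cell and DMSO in-plate controls.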
row,SMILES,outcome
1,O=Cc1ccc(O)c(O)c1O,inactive
2,Nc1ccc(O)c([N+](=O)[O-])c1,inactive [at 92 µM]
3,Cc1cc(O)c2ccccc2c1O,inactive
4,CC(C(=O)O)c1ccc(C(=O)c2ccccc2)s1 (stereo not given),inactive
5,Clc1ccccc1-c1nc(-c2ccncc2)no1,inactive
6,CC1(C)S[C@@H]2[C@H](NC(=O)[C@H](N)c3ccccc3)C(=O)N2[C@H]1C(=O)O,inactive
7,COC(=O)Nc1nc2ccc(C(=O)C3CC3)cc2[nH]1,inactive
